The text below walks through data of PubChem BioAssay.

The structures appear in SMILES notation.

For this experiment, the target named is Calmodulin-1 (Homo sapiens) (UniProt P0DP23). Description: small molecules binding Ca-loaded calmodulin-1 – biochemical, small-molecule microarray, Cy5-labelled CALM1, plus calcium, artefact control for SMM control-protein annotation, profiling panel (AID 1112).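 Further: score merges spot fluorescence with signal to noise from triplicate slides.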 The conditions noted are these: Cy5-CALM1 binding fluorescence, higher = more signal.
As for `CCOC(=O)[C@H](Cc1ccccc1)NC(=O)CCC1CC(OC(=O)NCCc2ccc(F)cc2)CC2(CCCC(COC(=O)NCc3cccc(C(F)(F)F)c3)O2)O1` (stereo partly specified), the composite z-score was found to be 0.465. As for `C[C@H]1CC[C@@H](C(=O)O)N[C@@H]1c1ccc(C#Cc2ccccc2)cc1`, the composite z-score was -0.332. As for `C[C@H]1CC[C@H]2C(=O)OC(COc3ccc(C(C)(C)C)cc3)CN2[C@@H]1c1ccc(Br)cc1` (stereo partly specified), the figure is 0.14; as for `OC[C@H]1O[C@H](C#Cc2ccccc2)C=C[C@@H]1O`, -0.644. As to `CC(C)(C)N1C(=O)[C@H]2[C@H]3[C@H](O)[C@H](O)CC(=NOC[C@@H](O)COCc4ccco4)[C@@H]3CC[C@H]2C1=O`, the composite z-score amounted to 0.314. `COC(=O)[C@H](C)NC(=O)CCC1CC(OC(=O)NCc2ccc3c(c2)OCO3)CC2(CCCC(COC(=O)NCc3ccccc3)O2)O1` (stereo partly specified): the composite z-score is -0.558. With `O=C1[C@H]2[C@H]3[C@H](O)[C@H](O)CC(=NOC[C@@H](O)COCc4ccco4)[C@@H]3CC[C@H]2C(=O)N1Cc1ccccc1`, the composite z-score was -1.55. Regarding `COc1ccc(COC(=O)NN=C2C[C@@H](O)[C@@H](O)[C@@H]3[C@@H]4C(=O)N(C5CCCCC5)C(=O)[C@@H]4CC[C@@H]23)cc1`, the composite z-score was -0.811. As for `CC(=O)OC[C@H]1O[C@@H](ON=C(C)CCN2CCCCc3nc(C)c(C)cc32)[C@H](OC(C)=O)[C@@H](OC(C)=O)[C@@H]1OC(C)=O`, the figure is -0.767; as for `CCOC(=O)[C@H](CC(C)C)NC(=O)CCC1CC(OC(=O)NCc2ccc3c(c2)OCO3)CC2(CCCC(COC(=O)NCCOC)O2)O1` (stereo partly specified), -0.491; as for `CO[C@H]1COC(=O)[C@H](C)COC(=O)[C@@H](OCc2ccccc2)C=C[C@@H]1C`, -0.726.
